Compound activity (PubChem BioAssay)
Hits are enriched below; roughly 12% of the tested compounds scored in any of these assays.
HP1b binding inh = inhibitors of HP1-beta chromodomain binding to methylated histone tails. Potency, µM (series often up to 114 µM), for the others: top-dose activity change, negative = inhibition, actives largely listed as inhibitors. P83916. actives 0.56% (n = 390,000). AlphaScreen HP1-beta / biotin-H3K9me3 peptide binding. AID 540317; also: nearly all actives have a fitted effect of over 70% in size
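AlphaScreen: HP1-beta (50 nM) preformed 30 min with biotin-H3(1-18)K9me3 peptide (50 nM) in PBS pH 7.4, 0.01% Tween-20. Compound added for 30 min at RT, then streptavidin donor/nickel chelate acceptor beads (10 ug/mL) for 30 min.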
JMJD2A Tudor = JMJD2A Tudor domain (human) inhibition | AID 504339 | O75164 | Potency, µM (top dose mostly 114 µM), inactives show at the top dose activity change, negative = inhibition, hits mostly inhibitors | AlphaScreen JMJD2A-Tudor / H3K4me3 peptide binding | actives 4.4% (n = 390,000); also: % is scaled to controls: 0 for no effect and ±100 for the full control effect; nearly all actives have a fitted effect of over 50% in size
L3MBTL1 block = L3MBTL1 (human) inhibition | Q9Y468 | AlphaScreen L3MBTL1–H3K9me1 peptide binding | Potency, µM (series often up to 57.1 µM), for the others: at the top dose activity, negative = inhibition, actives largely listed as inhibitors | actives 0.66% (n = 230,000) | AID 485360; also: % is scaled to controls: 0 for no effect and ±100 for the full control effect; nearly all actives have a fitted effect of over 60% in size
Target sequence (Q9Y468 whole entry, looked up): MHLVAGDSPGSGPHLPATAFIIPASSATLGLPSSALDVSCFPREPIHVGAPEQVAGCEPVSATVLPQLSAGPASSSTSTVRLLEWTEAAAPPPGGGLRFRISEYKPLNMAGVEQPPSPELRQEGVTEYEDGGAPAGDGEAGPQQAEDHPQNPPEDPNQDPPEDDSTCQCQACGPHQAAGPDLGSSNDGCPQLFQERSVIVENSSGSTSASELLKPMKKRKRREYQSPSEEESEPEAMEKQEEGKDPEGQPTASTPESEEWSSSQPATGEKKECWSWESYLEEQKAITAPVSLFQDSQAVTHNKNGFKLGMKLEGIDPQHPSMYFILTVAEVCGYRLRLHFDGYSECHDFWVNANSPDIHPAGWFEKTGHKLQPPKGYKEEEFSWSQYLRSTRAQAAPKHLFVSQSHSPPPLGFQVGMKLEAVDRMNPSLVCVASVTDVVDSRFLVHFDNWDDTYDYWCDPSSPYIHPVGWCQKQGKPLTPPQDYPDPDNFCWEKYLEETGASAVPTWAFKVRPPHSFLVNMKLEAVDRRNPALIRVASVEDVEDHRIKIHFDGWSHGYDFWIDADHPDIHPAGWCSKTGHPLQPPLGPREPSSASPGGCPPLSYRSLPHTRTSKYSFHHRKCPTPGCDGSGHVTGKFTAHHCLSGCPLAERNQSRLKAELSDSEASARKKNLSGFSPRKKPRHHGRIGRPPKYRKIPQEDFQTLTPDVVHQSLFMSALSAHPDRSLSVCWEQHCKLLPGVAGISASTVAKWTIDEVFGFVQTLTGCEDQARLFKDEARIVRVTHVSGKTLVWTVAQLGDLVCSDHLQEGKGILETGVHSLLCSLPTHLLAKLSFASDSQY
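Displacement of a biotinylated histone H3(1-15) peptide monomethylated at Lys9 (75 nM) from L3MBTL1 (50 nM) was measured by AlphaScreen after a 30 min room-temperature compound incubation; cefsulodin titration served as intraplate control.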
G9a block = G9a (human) methyltransferase inhibition | Q96KQ7 | G9a H3K9 monomethylation, AlphaScreen, 2 h | Potency, µM (series often up to 102 µM), for inactives: at the highest dose activity, negative = inhibition, usual class: inhibitors | actives 8.8% (n = 350,000); also: % is scaled to controls: 0 for no effect and ±100 for the full control effect; nearly all actives have a fitted effect of over 75% in size
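G9a (20 nM) was preincubated 15 min with compound, then reacted 2 h at room temperature with 500 nM biotin-H3K9 peptide and 20 µM SAM. Monomethyl-H3K9 detected by AlphaScreen using anti-H3K9me1 antibody.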
Sfp PPTase inh = inhibitors of Bacillus subtilis Sfp phosphopantetheinyl transferase; Biochemical Sfp PPTase activity, qHTS; actives 3.5% (n = 310,000); AID 1490; Potency, µM, for inactives: largest response in the series, negative = inhibition, actives largely listed as inhibitors;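 also: the enzyme is Sfp with the accession as filed and its product quenches rhodamine fluorescence; 0% = enzyme reaction without inhibitor and -100% = no enzyme wells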
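Fluorescence-quenching assay with 15 nM Sfp, 5 uM rhodamine-CoA and 12.5 uM BHQ-2-labelled ybbR peptide in pH 7.6 Hepes/MgCl2 buffer. Enzyme was pre-incubated with compound for 15 min at room temperature. Rate was taken from the 30-min fluorescence change (525/598 nm).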
BAZ2B block = BAZ2B (human) inhibition. AlphaScreen BAZ2B-H3K14Ac peptide displacement. Potency, µM (highest dose often 114 µM), for the others: at the highest dose activity change, negative = inhibition, usual class: inhibitors. actives 4.4% (n = 360,000). AID 504333; also: % is scaled to controls: 0 for no effect and ±100 for the full control effect; nearly all actives have a fitted effect of over 60% in size
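In this displacement format the biotinylated H3(5-23) peptide acetylated at Lys14 serves as ligand at 50 nM, with BAZ2B at 50 nM in PBS pH 7.4 containing 0.01% Tween-20. Donor and acceptor beads are 10 ug/mL final.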
* = called active by the depositor; [ ] = remark or other dose. Calls follow the shape of the dose curve; as a rule, active = well fitted curve in the direction sought with a large enough effect; inconclusive = small, poorly fitted or top-dose-only effect, or another doubt; inactive = no such curve, though single readings can be large; an effect the other way counts as inactive or inconclusive. Potency is read from the fitted curve at half-maximal effect.

What do the screens show for `N#CC1=C(N)N=C(SCc2cccc3ccccc23)C(C(N)=O)C12CCCCC2` (centres undefined)?
HP1b binding inh: -34%; JMJD2A Tudor: 56µM*; G9a block: 45µM*; Sfp PPTase inh: 0%; BAZ2B block: inconclusive

What do the screens show for `COc1ccc2cc1Oc1ccc(cc1)CC1c3cc(c(OC)cc3CCN1C)Oc1c(OC)c(OC)c(OC)c3c1C(C2)N(C)CC3` (centres undefined)?
Sfp PPTase inh: -17%

What do the screens show for `CS(=O)(=O)Nc1ccc(N2CCN(c3ccc(C(F)(F)F)cn3)CC2)nc1`?
HP1b binding inh: 38%; JMJD2A Tudor: -8%; L3MBTL1 block: -8%; G9a block: 15%; Sfp PPTase inh: 6%; BAZ2B block: -2%

Results for CCC(C)Nc1nc(N)c([N+](=O)[O-])c(Nc2cc(OC)ccc2OC)n1 (centres undefined) ?
HP1b binding inh: inconclusive; JMJD2A Tudor: 40µM*; L3MBTL1 block: -23%; G9a block: inconclusive; Sfp PPTase inh: -12%; BAZ2B block: 18µM*

What do the screens show for `CCc1ccc2oc(C(=O)N(Cc3cccc(Cl)c3)Cc3ccco3)c(C)c2c1`?
HP1b binding inh: 57%; JMJD2A Tudor: 44%; G9a block: 56%[59 µM]; BAZ2B block: 11%

What do the screens show for `Cn1c(N=Nc2ccc(N3CCOCC3)cc2)[n+](C)c2ccccc21`?
HP1b binding inh: inconclusive; JMJD2A Tudor: inconclusive; L3MBTL1 block: -25%; G9a block: 18µM*; Sfp PPTase inh: inconclusive; BAZ2B block: 13µM*

How did CCOC(=O)c1ccccc1NC(=O)Nc1cc2c(cc1N1CCCC1)n(C)c(=O)n2C do in these assays?
HP1b binding inh: 15%; JMJD2A Tudor: inconclusive; G9a block: inconclusive; BAZ2B block: 50µM*

Results for CN(C)CCCN(C(=O)c1ccc(S(=O)(=O)N2CCc3ccccc3C2)cc1)c1nc2c(F)cc(F)cc2s1 ?
HP1b binding inh: -5%; JMJD2A Tudor: inconclusive; L3MBTL1 block: -2%; G9a block: 35µM*; BAZ2B block: inconclusive

How did CCOC(=O)CC1=C(C(=O)OCC)C(c2ccc(OC)cc2OC)C(C#N)=C(N)O1 (centres undefined) do in these assays?
HP1b binding inh: 14%; JMJD2A Tudor: -27%; L3MBTL1 block: -3%; G9a block: 56µM*; Sfp PPTase inh: 79µM*; BAZ2B block: -35%

What do the screens show for `COc1ccc(N2CCN(C(=O)c3cccc(S(=O)(=O)N4CCc5ccccc54)c3)CC2)cc1`?
HP1b binding inh: inconclusive; JMJD2A Tudor: 40µM*; L3MBTL1 block: inconclusive

What do the screens show for `CCCCCCCCOC(=O)c1c(CSC(=N)N)n(C)c2cc(Br)c(OC(C)=O)cc12`?
HP1b binding inh: inconclusive; JMJD2A Tudor: inconclusive; L3MBTL1 block: 18%; Sfp PPTase inh: 40µM*; BAZ2B block: -34%

What do the screens show for `O=C(O)C1CC=CCC1C(=O)Nc1cccc(F)c1` (centres undefined)?
HP1b binding inh: 18%; JMJD2A Tudor: -25%; L3MBTL1 block: -17%; G9a block: inconclusive; Sfp PPTase inh: 19%; BAZ2B block: -5%

Results for Cc1ccc(-c2nn(-c3ccccc3)cc2C(=O)N2CCN(C3CCS(=O)(=O)C3)CC2)cc1 (centres undefined) ?
HP1b binding inh: 30%; JMJD2A Tudor: -4%; L3MBTL1 block: 0%; G9a block: 7.1µM*; BAZ2B block: 7%

Results for CCN1CCc2c(sc(NC(=S)NC(=O)c3ccco3)c2C(N)=O)C1 ?
HP1b binding inh: inconclusive; JMJD2A Tudor: inconclusive; L3MBTL1 block: -14%; G9a block: 20µM*; Sfp PPTase inh: 22µM*; BAZ2B block: -34%

How did CCOc1ccc(OCC)c(NC(=O)Cn2cccc2)c1 do in these assays?
HP1b binding inh: 14%; JMJD2A Tudor: -12%; G9a block: -8%[59 µM]; Sfp PPTase inh: 9%; BAZ2B block: -36%

What do the screens show for `CC(=O)Nc1cccc(S(=O)(=O)N2CCCN(S(=O)(=O)c3ccc4c(c3)OCCO4)CC2)c1`?
JMJD2A Tudor: -16%

Results for CN(C(=O)c1ccc(OCC=C(c2ccccc2)c2ccccc2)cc1)c1ccccc1I ?
HP1b binding inh: 17%; JMJD2A Tudor: -18%; Sfp PPTase inh: -7%

How did CCCNC(=O)c1c(NC(=O)c2ccc(C)cc2)sc2c1CCCCC2 do in these assays?
HP1b binding inh: 44%; JMJD2A Tudor: 6%; G9a block: -4%[59 µM]; BAZ2B block: 1%

What do the screens show for `Cc1cccc(OCC(=O)Nc2c(C(=O)Nc3ccc(F)cc3)oc3ccccc23)c1`?
HP1b binding inh: 20%; JMJD2A Tudor: -12%; G9a block: 7%[59 µM]; BAZ2B block: -6%

What do the screens show for `COCCN1C(=O)c2[nH]nc(-c3ccccc3O)c2C1c1ccc(OCc2ccccc2)c(OC)c1` (centres undefined)?
HP1b binding inh: 9%; JMJD2A Tudor: inconclusive; G9a block: -37%[59 µM]; BAZ2B block: inconclusive

What do the screens show for `CCCC(=O)Nc1nc2c(s1)CC(C(C)(C)C)CC2` (centres undefined)?
HP1b binding inh: 35%; JMJD2A Tudor: -5%; G9a block: -12%[59 µM]; BAZ2B block: 4%

What do the screens show for `Cc1ccc(NS(=O)(=O)c2ccc3c(c2)CCCC(=O)N3)cc1C`?
JMJD2A Tudor: -27%

What do the screens show for `Cc1ccc(-n2c(CCC(=O)O)ccc2-c2cccs2)cc1Cl`?
HP1b binding inh: 1%; JMJD2A Tudor: inconclusive; G9a block: 13µM*; BAZ2B block: inconclusive

How did CSc1ccc(C(=S)N2CCCC2)cc1 do in these assays?
HP1b binding inh: inconclusive; JMJD2A Tudor: -11%; L3MBTL1 block: -3%; G9a block: 32µM*; Sfp PPTase inh: 50µM*; BAZ2B block: -21%

What do the screens show for `O=C(CCS(=O)(=O)c1ccccc1)Nc1nc2cc3c(cc2s1)OCO3`?
HP1b binding inh: 38%; JMJD2A Tudor: -6%; L3MBTL1 block: -16%; G9a block: inconclusive; Sfp PPTase inh: -17%; BAZ2B block: 71µM*

How did CCc1ccc(NC(=O)c2nnn(Cc3cccc(C(F)(F)F)c3)c2N)cc1 do in these assays?
HP1b binding inh: 31%; JMJD2A Tudor: -6%; G9a block: -10%[59 µM]; BAZ2B block: -33%

Results for CC(=O)c1cccc(OCc2cc(C(=O)N3C[C@@H](C)O[C@@H](C)C3)no2)c1 ?
HP1b binding inh: 56%; JMJD2A Tudor: -10%; G9a block: 45µM*; Sfp PPTase inh: 3%; BAZ2B block: -18%
